Screens deposited in PubChem BioAssay by several laboratories.
Compounds with a hit are over-represented: about 4.2% of the library has one in this group of screens.
Mtb FBA inh: inhibitors of M. tuberculosis fructose-bisphosphate aldolase; inhibition, % at 1 µM; P9WQA3; purified M. tuberculosis FBA, fluorescence read-out; hit rate 2.3% among 360,000; AID 588726; in the data active = inhibition above about 27%;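 note: 0% = vehicle and 100% = reference inhibitor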
Target sequence (P9WQA3 whole entry, looked up): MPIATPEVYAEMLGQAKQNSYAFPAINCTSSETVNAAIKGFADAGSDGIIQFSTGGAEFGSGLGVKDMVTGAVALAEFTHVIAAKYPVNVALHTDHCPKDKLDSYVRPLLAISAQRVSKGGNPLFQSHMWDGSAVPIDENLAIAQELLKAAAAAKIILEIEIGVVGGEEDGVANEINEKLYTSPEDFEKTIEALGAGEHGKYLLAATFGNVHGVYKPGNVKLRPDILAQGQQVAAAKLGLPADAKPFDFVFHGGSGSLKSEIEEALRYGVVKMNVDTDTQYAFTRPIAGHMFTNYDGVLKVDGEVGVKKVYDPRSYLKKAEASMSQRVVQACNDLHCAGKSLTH
GDH-TPI counter: counter-screen for M. tuberculosis FBA inhibitors: GDH-TPI coupled enzymes; AID 588335; GDH-TPI coupled enzyme counterscreen, NADH absorbance; inhibition, % at 4.8 µM; hit rate 1.2% among 360,000;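 note: 0% = DMSO wells and 100% = wells lacking the enzyme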
CCHFV vOTU inh: blocks the CCHF virus ovarian tumor domain protease | inhibition, % at 11.5 µM | hit rate 0.55% among 370,000 | CCHFV vOTU protease, Pep-AMC fluorescence; note: 0% = vehicle wells with enzyme and 100% = no enzyme wells
RecA splice inh: inhibitors of M. tuberculosis RecA intein splicing; cell-free RecA intein splicing, fluorescence; inhibition, % (concentration not given with the values); AID 2221; P9WHJ3; hit rate 0.75% among 290,000; in the data active = inhibition above about 30%;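 note: 0% = vehicle wells and 100% = reference inhibitor control wells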
Numbers without * were called inactive; x = no result shown; + = active, no number. Cut-off read from the data, not from the text of the source, unless noted: active = inhibition above about 30%; inactive = the rest.

SMILES | Mtb FBA inh | GDH-TPI counter | CCHFV vOTU inh | RecA splice inh
COc1cccc2[nH]c3c(=O)[nH]cnc3c12 | 132.6* | 10.2 | -102.0 | 1.0
CCOC(=O)COc1ccc(S(=O)(=O)N2CCN(c3ccccc3F)CC2)cc1 | 1.1 | 1.7 | 5.0 | 3.5
C=CCn1c(O)c(C=Nc2ccc(N(CC)CC)cc2)c(=O)[nH]c1=O | -2.9 | 17.5 | 40.3* | -3.1
Cc1cc(C(=O)Nc2sc3c(c2C#N)CCC3)no1 | -3.8 | 13.1 | 7.2 | 0.4
Nc1ccc(C(=O)Nc2ccc3nc(-c4ccncc4)[nH]c3c2)cc1 | -1.2 | 16.6 | 9.5 | -1.2
O=[N+]([O-])c1ccc(Cl)c(CN2CCN(c3ncc(Cc4ccccc4)cn3)CC2)c1 | x | x | 17.3 | x
CC(=O)C(C)Oc1cc(C)cc2oc(=O)c(C)c(C)c12 (centres undefined) | 20.2 | 4.6 | -11.9 | 1.4
COC(=O)[C@]12C[C@H](CC(=O)NCCCN3CCCC3=O)C(=O)N(Cc3ccco3)C1=C[C@H](C1CCCC1)O[C@@H]2C | x | x | -0.3 | x
O=S1(=O)c2ccccc2-c2c(nnn2Cc2ccccc2)CN1C1CC1 | x | x | -0.3 | x
Cn1c(SCC(=O)Nc2ccc(C(=O)O)cc2)nnc1-c1ccccn1 | x | x | 4.6 | x
c1coc(-c2nc3nc4ccccc4nc3n2-c2ccc3c(c2)OCCO3)c1 | -1.1 | 22.1 | 5.7 | x
Cc1cccc(C)c1NC(=O)CN(C)C(=O)C1=COCCO1 | -0.8 | -0.5 | -8.8 | x
COC(=O)C(C)Oc1ccc2c3c(c(=O)oc2c1)CCCCC3 (centres undefined) | 145.6* | 30.1 | -99.6 | -0.9
O=S(=O)(c1ccc(F)cc1)c1snnc1-c1ccccc1 | 1.0 | -3.1 | 3.4 | 69.3*
Nc1ccc2c(C(F)(F)F)cc(C(F)(F)F)nc2n1 | + | 11.9 | -221.7 | -5.2
O=C1C2C3C=CC(C4CC34)C2C(=O)N1/N=C/c1ccc(-c2ccc(Cl)cc2[N+](=O)[O-])o1 (centres undefined) | -1.0 | 36.6* | 14.0 | 6.3
COc1ccc2[nH]c(C(=O)N/N=C/c3ccc(O)cc3O)cc2c1 | 17.6 | 30.9* | 0.8 | -11.3
O=C(C[C@@H]1C/C=C\C[C@H](NC(=O)OCC2c3ccccc3-c3ccccc32)C(=O)O[C@H](c2ccccc2)CNC1=O)NCCO | 4.0 | 20.2 | -7.0 | x
COc1ccc(-c2cc(C(=O)N3CCCCCC3)c3cc(C)ccc3n2)cc1 | 152.9* | 10.9 | -98.3 | 1.4
Cc1c(OCC(=O)NC(Cc2ccc(Cl)cc2)C(=O)O)ccc2c3c(c(=O)oc12)CCCC3 (centres undefined) | 5.8 | 6.9 | 2.2 | 4.5
COc1cc(OC)c(OC)cc1C=Cc1ccc2ccccc2n1 | 7.2 | 31.0* | 13.6 | x
COC(=O)c1ccccc1S(=O)(=O)NCc1nc2nc(C)cc(C)n2n1 | -0.9 | -1.4 | -1.9 | -1.9
c1ccc(Cn2c(-c3ccco3)nc3nc4ccccc4nc32)cc1 | + | 20.5 | -139.2 | -13.5
C/C(=N\NC(=O)c1ccc(-c2ccccc2)cc1)c1ccco1 | 0.9 | 8.4 | -0.4 | 14.3
COc1ccccc1N1CCN(S(=O)(=O)c2ccc3c(c2)CCC(=O)N3)CC1 | x | x | -0.2 | x
SMILES | Mtb FBA inh | GDH-TPI counter | CCHFV vOTU inh | RecA splice inh
COc1ccccc1N1CCN(C(=O)CC(NC(=O)c2ccccc2Cl)c2ccccc2)CC1 (centres undefined) | -0.1 | -4.2 | 11.6 | x
Nc1nc2c(s1)CCc1c-2cnn1-c1ccccc1 | 11.0 | 10.2 | x | 97.6*
COc1cccc2[nH]c3c(=O)n(CCN(C)C)cnc3c12 | 116.9* | 22.5 | -63.6 | -0.9
CC(=O)Nc1oc(-c2cccc3ccccc23)nc1C#N | 163.5* | 5.2 | -90.2 | x
CCCCCn1nnnc1C1(C)CCCCC(=O)N1Cc1ccco1 (centres undefined) | x | x | 1.3 | x
Cc1ccc2nc(-c3cccc(N)c3)[nH]c2c1 | 137.0* | 8.4 | -23.2 | 0.5
CCOc1ccc(/C=N/NC(=O)c2[nH]ncc2Br)c(O)c1 | 10.7 | 25.0 | -0.2 | x
COc1ccc(/C=N/NC(=O)c2cc3cc(OC)c(OC)cc3[nH]2)cc1 | 3.6 | 42.1* | 14.8 | -10.2
Nc1ccc2nc(-c3ccccc3)sc2c1 | + | 26.1 | -289.2 | -1.3
Cc1ccc(N2C(N)=C(C#N)C(c3cccnc3)C3=C2CCCC3=O)cc1 (centres undefined) | 5.8 | 16.7 | 9.0 | 4.4
Cc1cc(Br)ccc1NC(=O)CN(C)C(=O)c1ccc2ccccc2n1 | -1.0 | -0.4 | 1.7 | x
CCN(CC)c1ccc(N)cc1 | -2.5 | 2.1 | x | x
